Assay outcomes deposited in PubChem by several laboratories.
PostGolgi ctrl: growth of the yeast control strain, post-Golgi counter-screen. inhibition, % at 10 µM. 98,000 compounds, 5% hits. efflux-deficient yeast background strain, growth absorbance A615, 16 h
PostGolgi yeast: growth inhibition of a yeast mutant, post-Golgi transport screen; 98,000 compounds, 0.9% hits; post-Golgi transport phenotypic cell assay; inhibition, % at 10 µM;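 also: yeast cells grown in 1536-well plates; yeast grown about 18 h at 30C before absorbance read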
CYP2C19 inh: inhibitors of human CYP2C19 | inhibition, % at 5 µM | CYP2C19 Supersomes, luciferin-H EGE luminescence, 30 min | AID 778 | 96,000 compounds, 21% hits;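 active = CYP2C19 inhibition above a set limit at 5 µM in the primary screen, cut at about 50% in these data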;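 also: plate controls were negative control wells for no effect and 2.5 mM tranylcypromine positive control for full effect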
CYP2C9 inh: human CYP2C9 inhibition; P11712; CYP2C9 Supersomes, luciferin-H conversion, luminescence; inhibition, % at 5 µM; 96,000 compounds, 20% hits; AID 777;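 active = blocking of liver enzyme CYP2C9 beyond about 50% at 5 µM, limit read from the data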
Target sequence (P11712 whole entry, looked up): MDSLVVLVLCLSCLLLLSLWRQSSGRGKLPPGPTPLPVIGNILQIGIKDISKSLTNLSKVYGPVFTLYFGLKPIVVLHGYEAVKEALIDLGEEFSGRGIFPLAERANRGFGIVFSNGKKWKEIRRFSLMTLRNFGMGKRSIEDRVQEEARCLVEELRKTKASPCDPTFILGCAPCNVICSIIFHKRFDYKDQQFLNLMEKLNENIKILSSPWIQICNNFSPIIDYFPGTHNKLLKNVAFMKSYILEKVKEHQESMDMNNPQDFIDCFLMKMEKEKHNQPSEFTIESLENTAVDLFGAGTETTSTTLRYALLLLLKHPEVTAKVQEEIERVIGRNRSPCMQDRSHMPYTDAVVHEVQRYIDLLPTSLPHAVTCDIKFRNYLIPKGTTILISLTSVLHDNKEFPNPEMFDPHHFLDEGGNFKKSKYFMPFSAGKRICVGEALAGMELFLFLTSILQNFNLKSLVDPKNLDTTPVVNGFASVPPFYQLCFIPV
CYP2C19 act: activators of human cytochrome P450 2C19. recombinant CYP2C19, luciferin-H EGE luminescence; hits give high values; 0 = fully inhibited enzyme, 1 = untreated enzyme. activation factor at 5 µM. 96,000 tested, under 10 active. AID 1025;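 active = activation factor of at least 2 at 5 µM in the primary screen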;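 also: 0 = wells with 2.5 mM tranylcypromine and 1 = vehicle-only wells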
CYP2C9 act: increases human cytochrome P450 2C9 activity; recombinant CYP2C9, luciferin-H conversion, luminescence; hits give high values; factor 1 = untreated enzyme, 0 = blocked; activation factor at 5 µM; 96,000 compounds, 1.4% hits; AID 1024;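 active = activation factor of 2 or more for CYP2C9 at a 5 µM dose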;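 also: 0 = sulfaphenazole-blocked wells and 1 = vehicle-only wells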
Numbers without * were called inactive; x = no result shown. Most compounds without a hit are left out; they make up all but 32% or so of the library. Rule as the data show it, unless noted: active = inhibition above about 30%; inactive = the rest.

SMILES | PostGolgi ctrl | PostGolgi yeast | CYP2C19 inh | CYP2C9 inh | CYP2C19 act | CYP2C9 act
CCOC(=O)c1[nH]c(C)c(/C=N/O)c1C | 9.9 | 0.8 | 9.9 | -39.2 | 0.9 | 1.4
Cc1cc2nnn(-c3nnc(-c4ccccc4)c4ccccc34)c2cc1C | 9.8 | 0.8 | 14.4 | -2.2 | 0.9 | 1
CC(C)(CS(=O)(=O)[O-])NC(=O)CC[N+](C)(C)CCO | 7.2 | -1.9 | -12.9 | -7.9 | 1.1 | 1.1
CC(C)(C)OC(=O)NCCc1nnc(SCc2c(Cl)cccc2Cl)o1 | 17.2 | -14.6 | 91.6* | 72.4* | 0.1 | 0.3
Cc1nc(N2CCN(C(=O)c3ccco3)CC2)c2c3c(sc2n1)CCC3 | 3.9 | -3.9 | 85.6* | 85.6* | 0.1 | 0.1
Clc1c(CSc2nc3ccccc3o2)nc2ccccn12 | 7.1 | 2.2 | 97.9* | -0.7 | 0 | 1
COc1ccc(S(=O)(=O)N2CCC(C(=O)Nc3ccc4c(c3)OCCO4)CC2)cc1OC | 6.6 | -12.7 | -5.0 | 31.7 | 1.1 | 0.7
CC1CCc2cc(F)ccc2N1C(=O)CSc1nnc(-c2cccs2)n1C (stereo not given) | -5.0 | 7.9 | 7.5 | -5.4 | 0.9 | 1.1
CCN(CC)c1ccc2cc(C(=O)Nc3cccnc3N3CCOCC3)c(=O)oc2c1 | x | x | -10.1 | -13.4 | 1.1 | 1.1
CCn1c(COc2cccc(OC)c2)nnc1SCC(=O)Nc1cccc(OC)c1 | 5.7 | -2.5 | 82.4* | 63.7* | 0.2 | 0.4
NC(=O)CC(NC(=O)OCc1ccccc1)C(=O)O (stereo not given) | 15.1 | 2.6 | -6.9 | -2.9 | 1.1 | 1
O=C(c1cccs1)n1cc(C(=S)N2CCOCC2)c2ccccc21 | 18.4 | 10.5 | 67.7* | 11.8 | 0.3 | 0.9
O=C(CCn1c(=O)oc2ccccc21)N1CCN(c2ccccc2F)CC1 | 4.2 | 3.2 | 73.3* | 26.8 | 0.3 | 0.7
Cc1cc(C(=O)CSc2nnnn2C)c(C)n1-c1cccc(F)c1 | 0.9 | 11.9 | 95.0* | 44.9 | 0.1 | 0.6
CC(C)CCNc1nc2c(c(=O)n(Cc3cccc(F)c3)c(=O)n2C)n1C | 40.6* | 0.2 | 88.0* | 84.7* | 0.1 | 0.2
c1ccc(SCc2nc(-c3ccncc3)no2)cc1 | 19.2 | -1.7 | 95.5* | 82.8* | 0 | 0.2
O=C(/C=C/c1ccccc1)N1CCN(c2ccccn2)CC1 | 15.5 | -1.3 | 47.5 | 52.9* | 0.5 | 0.5
O=C(/C=C/c1ccc(Cl)cc1Cl)NCCN1CCOCC1 | 4.5 | -5.5 | 9.2 | -15.6 | 0.9 | 1.2
CC(C)CCNC(=O)C1CCCCN1S(=O)(=O)c1ccc(F)cc1 (stereo not given) | 18.4 | -4.7 | 11.9 | 37.1 | 0.9 | 0.6
Cc1oncc1C(=S)Nc1ccccc1 | 4.7 | -5.1 | 35.1 | 15.7 | 0.6 | 0.8
COc1cccc(C(=O)Nc2ccc(-c3nnc(-c4ccco4)o3)cc2)c1 | 2.8 | -2.4 | 65.2* | 43.0 | 0.3 | 0.6
CCOC(=O)c1c(C)[nH]c(C)c1C(=O)COC(=O)C1CCCN1S(=O)(=O)c1ccccc1F (stereo not given) | -3.7 | 14.0 | 100.4* | 95.0* | 0 | 0.1
COc1ccc(/C=C2\SC(=O)N(CCNC(=O)C3CC(=O)N(c4ccccc4)C3)C2=O)cc1 (stereo not given) | 24.8 | 1.6 | 16.2 | 58.7* | 0.8 | 0.4
O=C(O)CSCc1c(F)cccc1Cl | 10.7 | 0.0 | x | x | x | x
Cc1cc(N2CCC(N(C)C3CCCC3)CC2)nc2cc(O)ccc12 | 0.7 | -4.8 | 14.5 | 4.4 | 0.9 | 1
SMILES | PostGolgi ctrl | PostGolgi yeast | CYP2C19 inh | CYP2C9 inh | CYP2C19 act | CYP2C9 act
O=C1Nc2ccccc2/C1=N/c1sc2c(c1C(=O)NCCc1ccccc1)CCCC2 | 0.9 | 11.5 | 26.4 | 49.7 | 0.7 | 0.5
NC[C@@]12CCCC1C1CCC2C1 (stereo not given in full) | -14.5 | 24.4 | -11.7 | -14.4 | 1.1 | 1.1
O=C(c1ccccc1F)N1CCN(c2ccccc2)CC1 | 4.3 | 8.1 | 50.3* | 32.1 | 0.5 | 0.7
CCOc1ccccc1CN1C(=O)NC(C)(c2ccccc2)C1=O (stereo not given) | 13.2 | -0.2 | 93.8* | -12.1 | 0.1 | 1.1
CSc1ccc(S(=O)(=O)NCc2ccc(C)cc2)cc1 | 12.3 | -1.4 | 94.9* | -62.2 | 0.1 | 1.6
COC(=O)C1=NN(C(=O)c2ccc(Cl)cc2)C(O)(c2ccccc2)C1 (stereo not given) | -2.7 | 14.5 | 28.7 | 27.2 | 0.7 | 0.7
Cc1ccc(Oc2ccccc2/C=N/O)cc1 | 22.4 | 8.8 | 82.3* | 39.5 | 0.2 | 0.6
CC(C)(C)NS(=O)(=O)c1ccc(NC(=O)C(Sc2ccccc2)c2ccccc2)cc1 (stereo not given) | 17.3 | -10.6 | 15.3 | 63.0* | 0.8 | 0.4
COCCOC(=O)c1c(C)oc2ccc(OC(=O)c3cccs3)cc12 | 13.3 | -2.6 | 71.3* | 97.5* | 0.3 | 0
CCCC(c1nnnn1CS(=O)(=O)c1ccc(C)cc1)N1CCN(c2ccccc2)CC1 (stereo not given) | 30.9* | -7.6 | 26.7 | 61.6* | 0.7 | 0.4
Cc1ccc(S(=O)(=O)N2CCCCC2C(=O)NCc2ccco2)cc1 (stereo not given) | 5.2 | -4.7 | 93.7* | 32.8 | 0.1 | 0.7
CCN(CC)CCc1c(C)[nH]c(C(=O)OCc2ccccc2)c1C | -6.5 | -3.9 | 6.8 | 8.0 | 0.9 | 0.9
COc1ccccc1NC(=O)C1=C(C)NC2=C(C(=O)CCC2)C1c1ccc2c(c1)OCO2 (stereo not given) | 0.1 | 17.7 | 63.2* | 46.7 | 0.4 | 0.5
CCn1c(=O)cc(SCC(=O)N2CCN(c3ccccc3OC)CC2)c2ccccc21 | 2.4 | -6.6 | 43.2 | -129.1 | 0.6 | 2.3*
COc1ccccc1C(c1nnnn1C(C)(C)C)N1CCCc2ccccc21 (stereo not given) | 18.9 | 3.6 | 12.1 | 27.8 | 0.9 | 0.7
CCOc1ccc(-c2nnn(CCC(=O)O)n2)cc1OC | -1.9 | -1.4 | 0.1 | 4.7 | 1 | 1
O=C(c1ccc(Cl)cc1)N1CCN(c2cc(=O)[nH]nc2-c2ccccc2)CC1 | -1.2 | 6.6 | -8.7 | 2.0 | 1.1 | 1
CN1CCN(C(=O)CCC(=O)c2ccc(F)cc2)CC1 | -6.0 | -11.7 | 1.8 | -12.2 | 1 | 1.1
CCCC(=O)NC(Nc1cc(C(F)(F)F)ccc1Cl)C(Cl)(Cl)Cl (stereo not given) | 19.9 | 6.4 | 14.5 | 19.7 | 0.9 | 0.8
O=C(CN1CCN(c2ccccn2)CC1)Nc1cc(C(F)(F)F)ccc1Cl | 13.3 | 0.6 | 25.5 | 73.8* | 0.7 | 0.3
COc1ccc(C(=S)N2CCN(C)CC2)cc1Br | 7.5 | 13.9 | 50.9* | -247.2 | 0.5 | 3.5*
O=C(CSc1n[nH]c(-c2cccs2)n1)NCc1cccs1 | 0.1 | -2.4 | 69.1* | 24.8 | 0.3 | 0.8
Cn1c(SCC(=O)c2ccc(F)cc2)nnc1-c1cnccn1 | 39.0* | 5.5 | 37.1 | -6.1 | 0.6 | 1.1
Cc1nc2ccc(NC(=O)c3c(-c4ccccc4)noc3C)cc2s1 | -0.3 | 17.2 | 37.7 | 40.8 | 0.6 | 0.6
Cc1cc(NC(=O)CSc2nc3ccccc3c(=O)n2Cc2ccc(F)cc2)no1 | 0.5 | 18.0 | 3.5 | 11.0 | 1 | 0.9
N#Cc1c(NCCN)nc(-c2ccco2)c2c1CCCC2 | 14.3 | -3.1 | 10.1 | 24.2 | 0.9 | 0.8
